This is one part of a sample in which hits are shown more often than they occur.
NS1 inh = inhibitors of influenza NS1 protein function; hit rate 0.4% among 270,000; Potency, µM (titrated, usually from 46.1 µM), for inactives: top-dose activity, positive = more growth; calls by dose curve; further: potency means the concentration at half of the fitted maximal effect; actives are rising curves; nearly all actives have a fitted effect of over 50% in size
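Growth recovery, yeast-based: influenza A NS1 expressed in S. cerevisiae causes slow growth, and suppressors are detected by OD600. The parent strain without NS1 is used as positive control.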
Shiga inhibitor = blocks Shiga toxin action in Vero cells. hit rate 9.2% among 290,000. Vero cells, Shiga toxin protein synthesis inhibition reporter. AID 2315. inhibition, % at 38.7 µM; in the data active means inhibition mostly above about 28%, no sharp cut-off; inactive means mostly below about 43%; further: 0% is about no effect
AmpC detergent = inhibitors of E. coli AmpC beta-lactamase with detergent; P00811; AmpC hydrolysis of nitrocefin, absorbance 480 nm, 0.01% Triton; Potency, µM (titrated, usually from 114 µM), for the others: top-dose activity change, negative = inhibition, usual class: inhibitors; hit rate 0.041% among 370,000;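 further: potency means the concentration at half of the fitted maximal effect; 0% = no-compound wells and -100% = no-enzyme wells; nearly all actives have a fitted effect of over 25% in size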
Target sequence (P00811 whole entry, looked up): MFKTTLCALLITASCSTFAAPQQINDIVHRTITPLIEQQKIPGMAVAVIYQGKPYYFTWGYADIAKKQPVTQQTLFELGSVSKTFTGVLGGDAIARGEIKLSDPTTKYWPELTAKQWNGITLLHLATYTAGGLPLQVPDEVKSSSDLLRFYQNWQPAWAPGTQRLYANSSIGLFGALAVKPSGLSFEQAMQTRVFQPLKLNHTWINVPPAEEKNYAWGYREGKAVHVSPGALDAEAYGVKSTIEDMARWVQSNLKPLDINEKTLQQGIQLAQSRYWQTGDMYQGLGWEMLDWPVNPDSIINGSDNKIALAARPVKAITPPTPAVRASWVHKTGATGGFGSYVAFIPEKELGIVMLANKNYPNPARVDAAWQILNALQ
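AmpC (5.3 nM in the dispensed reagent) in 20 mM phosphate pH 7.0 with 0.01% (detergent screen) or 0.0001% Triton X-100 was preincubated with compounds for 15 min at room temperature. Nitrocefin was then added from an 800 uM solution, and hydrolysis was followed at 480 nm.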
AmpC no deterg = AmpC beta-lactamase inhibition without detergent; P00811; AmpC nitrocefin hydrolysis, absorbance 480 nm, 0.0001% Triton; Potency, µM (doses to about 57.1 µM), for inactives: at the highest dose activity change, negative = inhibition, usual class: inhibitors; hit rate 0.52% among 330,000;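 further: potency means the concentration at half of the fitted maximal effect; plate controls were no compound for no effect and no enzyme for full effect; nearly all actives have a fitted effect of over 20% in size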
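AmpC (5.3 nM in the dispensed reagent) in 20 mM phosphate pH 7.0 with 0.01% (detergent screen) or 0.0001% Triton X-100 was preincubated with compounds for 15 min at room temperature. Nitrocefin was then added from an 800 uM solution, and hydrolysis was followed at 480 nm.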
CHX counter = counter-screen hit for Shiga toxin inhibitors, cycloheximide; cell reporter, cycloheximide protein synthesis inhibition counterscreen; max response, %; hit rate 12% among 300,000; in the data active means max response mostly above about 13%, no sharp cut-off; inactive means mostly below about 14%; further: read at 38.3 µM for the half of the compounds with a filed dose; 0% is about no effect
Active calls of the source: *; ? = inconclusive; / = no result shown; + = active, no number; [ ] = remark or other dose. Unless noted, the call rests on the fitted dose curve; in most records, active means well fitted curve in the direction sought with a large enough effect; inconclusive means small, poorly fitted or top-dose-only effect, or another doubt; inactive means no such curve, though single readings can be large; an effect the other way counts as inactive or inconclusive.

SMILES	NS1 inh	Shiga inhibitor	AmpC detergent	AmpC no deterg	CHX counter
CN(c1cccc(Cl)c1)S(=O)(=O)c1cccc(C(=O)NCc2ccncc2)c1	/	/	?	-3.6%	/
O=C(O)CCC(=O)c1ccc2c(c1)OCCO2	?	9.8	-12.6%	-14.5%	7.9
CCc1ccc(C(=O)CN2C(=O)NC(C)(c3ccc(C)cc3)C2=O)cc1 (stereo not drawn)	/	-0.7	?	-18.3%	-5.3
O=C(CSc1nc2ccccc2[nH]1)Nc1ccc2[nH]c(=O)[nH]c2c1	/	/	-2.8%	-12.5%	/
O=C(CSC1=NCCS1)Nc1ccc(F)cc1	2.5%	-3.9	4.1%	-18.0%	4.4
NS(=O)(=O)c1ccc(NC(=O)Cn2nc(C(=O)O)c3ccccc3c2=O)cc1	-7.0%	-13.5	-9.3%	-25.1%	-3.6
Cc1cccc(-c2nc(=S)c3c(o2)CCCC3)c1	0.8%	129.5*	0.4%	-56.9%	48.5*
COc1ccc(OCc2csc(N)n2)cc1	/	85.7*	-8.5%	-13.5%	36.0*
COc1cc(/C=C/c2cc[n+](C)cc2)ccc1OCC(=O)Nc1ccccc1	-5.5%	35.6	4.4%	6.7%	21.5
Cc1ccc(Nc2nc(C)nc3c2oc2ccccc23)cc1	-33.3%	22.3	-5.9%	18.6%	11.2*
CSc1ccccc1NC(=O)c1cccc(S(=O)(=O)N2CCN(C)CC2)c1	-18.3%	32.5*	-0.8%	-21.0%	37.0*
CCOC(=O)c1sc(Nc2ccc(Br)cc2)nc1C	-1.8%	89.2*	4.1%	-14.2%	29.6*
COc1cccc(N2CCN(C(=S)NCCc3ccccc3)CC2)c1	21.2%	23.1	?	-1.4%	-1.5
CC[C@H](C)[C@H](N)C(=O)N[C@@H](CC(N)=O)C(=O)N1CCC[C@H]1C(=O)N[C@H](C(=O)N[C@@H](Cc1ccc(O)cc1)C(=O)N[C@@H](CCCN=C(N)N)C(=O)N[C@@H](CC(C)C)C(=O)N[C@@H](CCCN=C(N)N)C(=O)N[C@@H](Cc1ccc(O)cc1)C(N)=O)[C@@H](C)CC	/	-3.6	/	/	-5.3
CCOc1cc(-c2noc(-c3cccnc3)n2)ccc1OC	-5.0%	-8.0	?	29.6%	1.1
CCOc1ccccc1CNC(=O)c1ccc(NC(=O)C2=C(C)OCCS2)cc1	5.8%	-7.1	-11.6%	-30.7%	-7.1
CN(C)c1ccc(N=Cc2nc(-c3ccccc3)oc2OC(=O)c2ccccc2)cc1	4.0%	34.4*	?	-46.0%	33.5*
Cc1cc(Br)ccc1NC(=O)CN(C)Cc1cccs1	-21.8%	48.3*	-14.4%	-4.4%	27.9
CC(C)c1ccc(C(=O)NC(=S)NCc2cccnc2)cc1	-34.0%	+	?	-19.0%	16.2*
CCOCCCN1C(=O)CN(C2CCCCCC2)C(=O)C1c1ccc(OC(C)C)c(OC)c1 (stereo not drawn)	/	/	5.5%	/	/
CCc1c(C)nc(SCC(=O)Nc2ccc3c(c2)OCCO3)[nH]c1=O	2.5%	22.3	0.5%	-28.0%	9.9
O=C(CCc1nc2ccccc2s1)OCc1ccccc1	12.5%	19.9	-5.2%	-6.5%	-1.5
CCOC(=O)N1CCN(C(=O)CSCC(=O)Nc2nc(-c3ccc(-c4ccccc4)cc3)cs2)CC1	20.8%	+	?	?	32.1*
CN1CCN(c2ccc(-c3ccnn3C(=O)Nc3ccccc3)cc2)CC1	0.6%	83.2	-1.5%	-11.8%	40.9*
CC(C)(O)c1[nH]c2ccc(C(F)(F)F)cc2c1C(C)(C)O	-24.1%	19.7	?	-9.2%	7.9*
SMILES	NS1 inh	Shiga inhibitor	AmpC detergent	AmpC no deterg	CHX counter
O=C(Nc1c(O)c2ccccc2oc1=O)c1ccccc1Cl	/	/	10.9%	/	/
CC1CCN(S(=O)C23CC4CC(CC(C4)C2)C3)CC1 (stereo not drawn)	-3.6%	-6.9	-0.6%	19.2%	8.8
Cc1nnsc1C(=O)NC1CCCc2c1cnn2-c1ccc(C(C)(C)C)cc1 (stereo not drawn)	-63.4%	27.5	-4.9%	66.2%	4.6
O=C(CC1SC(=O)N(c2ccccc2)C1=O)Nc1ccc(Cl)cc1 (stereo not drawn)	9.6%	45.7	1.0%	-46.8%	14.2*
C/C(=N\N=C(/N)c1nonc1N)c1ccc2c(c1)OCO2	-0.6%	55.2*	8.8%	-30.2%	80.6*
CCCCNC(=O)/C=C/c1cccs1	6.7%	48.0*	-3.5%	-10.9%	32.9*
Cc1ccc(C2(C)NC(=O)N(CC(=O)NC(C)c3ccccc3)C2=O)cc1 (stereo not drawn)	6.7%	-11.2	-5.3%	-17.0%	-3.9
CC(=O)N/N=C\c1cccc(OC/C=C/c2ccccc2)c1	-13.8%	158.6*	2.2%	45.8%	58.6*
CSc1ccccc1NC(=O)COc1ccccc1C	-37.6%	46.9*	-4.2%	-13.8%	26.7*
CCN(CC)S(=O)(=O)c1ccc(C(=O)N2CCc3ccccc32)cc1	/	-15.9	-7.3%	-12.0%	5.9
COc1ccc(Cl)cc1NC(=O)CCn1nc(C)cc1C	/	/	12.9%	/	/
CSc1nc2ccc(NC(=O)c3ccccn3)cc2s1	-8.0%	104.8*	-14.2%	-12.8%	37.8*
CCCCOc1ccc(C(=O)NCCc2csc3nc(-c4ccccc4F)nn23)cc1	/	/	-6.0%	/	/
COc1ccc(C(CNC(=O)Cc2cccs2)N(C)C)cc1 (stereo not drawn)	-8.2%	19.0	-3.0%	-13.3%	11.1*
O=C(O)c1cccc([As]=[As]c2cccc(C(=O)O)c2)c1 (stereo not drawn)	1.8%	/	/	/	/
Brc1cc2c(cc1/C=N/Nc1nc3ccccc3s1)OCO2	8.3%	28.2*	-1.8%	-5.7%	20.8*
O=C(CSc1cccc[n+]1[O-])Nc1ccc(N2CCOCC2)cc1	/	38.0	-4.4%	-9.2%	7.3
O=C(Cn1nnc2ccccc21)c1ccc(Cl)cc1	2.1%	54.4*	-4.6%	-21.4%	40.5*
CN1CCN(c2cccc3c2C(=O)c2ccccc2C3=O)CC1	5.3%	47.2*	-8.2%	-16.0%	36.5*
CCCCOC(=O)c1ccc(NC(=O)COC(=O)CSc2nc(C)cc(C)n2)cc1	-65.0%	58.4*	-14.0%	63.8%	21.2*
Cc1ccc(Cl)cc1-n1ncc2c(Nc3ccc4c(c3)OCCO4)ncnc21	/	/	3.9%	/	/
O=C(Nc1ccc(F)c(F)c1)c1ccco1	1.7%	88.7*	1.7%	23.3%	45.1*
O=C(O)c1cccc(N2C(=O)c3ccc(Oc4ccc(Cl)cc4)cc3C2=O)c1	-1.4%	25.9	-1.0%	-8.7%	19.6*
Cc1ccc(Cn2ccc(NC(=O)c3cc(-c4ccc5c(c4)OCO5)on3)n2)cc1	-0.8%	-10.1	4.3%	-15.3%	-2.9
CCOC(=O)N/N=C\c1cccc(OC)c1OC/C=C/c1ccccc1	-29.0%	33.6*	-11.1%	-14.5%	15.8
SMILES	NS1 inh	Shiga inhibitor	AmpC detergent	AmpC no deterg	CHX counter
COc1ccc(Cl)cc1N1Cc2ccccc2C1	11.7%	-3.4	-13.6%	-34.2%	-3.5
Cc1ccc(Nc2c3c(nc4nncn24)CCC3)cc1C	/	/	-3.3%	/	/
COc1ccc(/C=C/C(=O)NC(C)(C)C)cc1S(=O)(=O)N1CCOCC1	3.3%	-10.1	-5.6%	-21.5%	0.2
O=C(Nc1nnc(-c2ccccc2Cl)s1)c1ccccc1F	-11.9%	-1.4	-4.8%	-17.6%	-1.5
CCN1CCC(NC(=O)Nc2ccccc2C(=O)OC)CC1	2.1%	14.6	3.3%	-14.3%	-1.9
CC(=C/c1ccc(C(C)C)cc1)/C=N/NC(=O)Cn1nnnc1N	10.9%	23.0	3.1%	-24.8%	13.1

Screening results: PubChem BioAssay, National Center for Advancing Translational Sciences (NCATS)
